Source: PubChem BioAssay
In the library only some 1.8% were active in any assay of this set; here they are far more common.
TNFa cytotox – cytotoxicity in TNFa-stimulated HUVEC, primary screen, cytotoxicity control for VCAM1 expression modulator project, imaging, Hoechst nuclei count; HUVEC TNFalpha-stimulated, Hoechst cell count; cell count reduction, % at 2 µM; hit rate 0.17% among 93,000;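 active means cell count reduction exceeding the screen mean by over 5 SD, scaled to untreated wells per plate, cut at about 78% in these data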;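 further: cells counted after 24 h of TNF alpha exposure following the 1 h pretreatment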
HUVEC tox IL1B – cytotoxicity in IL-1B stimulated HUVEC, primary screen, cytotoxicity control for IL-1B NFkB translocation project, imaging, Hoechst nuclear count, IL-1B stimulus. cell count reduction, % at 2 µM. hit rate 0.41% among 94,000. HUVEC cell count loss;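 active means cell count reduction more than 3 SD above the screen-wide mean, cut at about 70% in these data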;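 further: normalized per plate to untreated control cells as the no-loss baseline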
E-sel TNF inh – E-selectin induction blockers in HUVEC – imaging, immunofluorescence, high content, primary screen; inhibition, % at 2 µM; hit rate 0.71% among 120,000; HUVEC TNFa-induced E-selectin immunofluorescence;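 active means inhibition above the batch mean plus 3 SD, and confirmed as a hit on visual image review, cut at about 43% in these data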;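 further: 0% = TNF-stimulated DMSO wells and 100% = unstimulated control wells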
VCAM1 TNFa inh – inhibitors of TNFa-induced VCAM1 expression, primary screen, imaging, HUVEC, TNFa stimulus, immunofluorescence. hit rate 0.48% among 95,000. inhibition, % at 2 µM. HUVEC TNFa-induced VCAM-1 immunofluorescence, high-content imaging;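 active means inhibition above the batch mean plus 3 SD, with images confirmed as a hit by eye, cut at about 37% in these data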;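 further: 0% = TNF-stimulated DMSO wells and 100% = unstimulated control wells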
IL1B NFkB pot – enhancers of NFkB p65 translocation in HUVEC – imaging, IL-1B stimulus, high-content imaging, primary screen | HUVEC IL-1B NFkB p65 nuclear translocation imaging | activation, % at 2 µM | hit rate 0.3% among 94,000 | AID 819, 2007;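 active means activation above 40%, about the mean plus 3 SD, also judged a hit on visual image review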;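 further: percent activation is computed from the nuclear over cytoplasmic p65 intensity ratio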
IL1B NFkB inh – inhibitors of IL-1B driven NFkB p65 nuclear import, primary screen, imaging, HUVEC, IL-1B stimulus, high-content imaging; HUVEC IL-1B NFkB p65 nuclear translocation imaging; inhibition, % at 2 µM; hit rate 0.43% among 94,000; AID 796, 2007;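 active means inhibition above about 30% together with a positive call from visual inspection of the well image, limit read from the data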;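 further: nuclear over cytoplasmic p65 intensity ratio measured by imaging; 0% = IL-1B stimulated DMSO wells and 100% = unstimulated DMSO wells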
Starred values were filed as active, the others as inactive; . = no result given; ! = not confirmed by another sample.

SMILES	TNFa cytotox	HUVEC tox IL1B	E-sel TNF inh	VCAM1 TNFa inh	IL1B NFkB pot	IL1B NFkB inh
COc1ccc(OC)c(N(CC(=O)NC2CC2)S(=O)(=O)c2ccc(C)cc2)c1	89.8*	-12.4	10.5	-46.2	-2.1	2.1
O=S(=O)(c1ccc2c(c1)C(=NO)c1cc(S(=O)(=O)N3CCCCC3)ccc1-2)N1CCCCC1	90.3*	-6.6	5.7	99.8*	-7.0	7.0
CCOC(=O)C1CCCN(C(=O)c2cc(=O)c3ccccc3o2)C1 (centres undefined)	-34.5	6.5	-1.4	-3.7	4.3	-4.3
COc1ccc(OC)c(N(CC(=O)Nc2cccnc2)S(C)(=O)=O)c1	-20.7	3.3	-2.0	-4.3	4.5	-4.5
COc1ccc(OCCCSc2ncccn2)cc1	-20.9	-12.0	6.4	3.8	25.1	-25.1
Cn1c2c(c(=O)n(C)c1=O)C1(C(=O)Nc3ccccc31)C(C#N)=C(N)O2 (centres undefined)	-3.1	-15.6	.	24.5	-3.4	3.4
COc1ccc(C2=NN(C(=O)CSc3cn(C)c4ccccc34)C(c3ccc(OC)cc3)C2)cc1 (centres undefined)	36.6	-5.9	.	9.1	2.0	-2.0
C=CCN(C(=O)CCC(=O)O)C1CC(=O)N(c2ccc(OC)cc2)C1=O (centres undefined)	-17.3	-7.3	-4.2	19.0	10.3	-10.3
CCOC(=O)c1[nH]c2cc(OC)c(OC)cc2c1NC(=O)C(C)N1CCN(Cc2ccccc2)CC1 (centres undefined)	-22.4	-2.9	-7.4	-7.7	-31.7	31.7*
Cc1csc(NC(=O)c2ccco2)n1	-9.9	-24.2	-3.9	14.8	43.6*	-43.6
COC(=O)CSc1nnc(CNC(=O)c2cccs2)n1-c1cc(OC)ccc1OC	7.0	-8.0	-5.0	16.5	2.6	-2.6
C=CCNC(=O)COC(=O)COc1ccc(Cl)cc1	.	.	-10.4	.	.	.
CC(C)=C1SC(N2CCN(c3ccc(Cl)cc3)CC2)=NC1=O	.	.	4.7	.	.	.
CCCc1oc(C(=O)O)cc1CN1CCOCC1	-20.7	14.5	-5.4	-8.1	-32.1	32.1*
Cn1c(=O)[nH]c(=O)c2c1nc(N1CCOCC1)n2CCCSc1ncccn1	-31.2	-7.6	10.1	-14.7	-4.7	4.7
COc1cc(CN2CCN(c3ccc(C)cc3)CC2)cc([N+](=O)[O-])c1O	-7.2	15.5	99.9*	8.9	1.1	-1.1
Cc1ccc2c(c1)/C(=N/O)CCS2	-22.7	.	24.1	-1.8	.	.
CCOC(=O)c1ccccc1NC(=O)c1ccccc1N(C)S(C)(=O)=O	.	6.2	-27.5	-25.7	15.9	-15.9
CCOC(=O)CSc1nnc(CNC(=O)c2cc(OCC)c(OCC)c(OCC)c2)n1C	-21.7	-5.5	-0.2	6.9	16.4	-16.4
O=C(CCN1CCc2ccccc2C(c2ccccc2)C1)c1ccc2c(c1)OCCO2 (centres undefined)	5.5	-117.1	6.5	23.7	-33.6	33.6*
Cc1ccc(C)c(NC(=O)CSc2nnc([C@@H](N)Cc3ccccc3)o2)c1	0.7	.	61.7*	2.9	.	.
CCCNC(=S)Nc1ccc(Br)cc1	-27.9	91.9*	-42.9	-3.1	8.4	-8.4
COc1ccccc1N(Cc1ccccc1)S(=O)(=O)c1cccc(C(=O)Nc2ccc(C(C)=O)cc2)c1	.	.	65.3*	.	.	.
O=c1c(-c2ccc(Br)cc2)coc2c(CN3CCOCC3)c(O)ccc12	32.3	8.7	-9.0	62.2*	-6.0	6.0
CC1(C)Cc2cccc(Oc3ccc(S(=O)(=O)N4CCCCC4)cn3)c2O1	.	.	-16.2	.	.	.
SMILES	TNFa cytotox	HUVEC tox IL1B	E-sel TNF inh	VCAM1 TNFa inh	IL1B NFkB pot	IL1B NFkB inh
C=CCc1cc(Cl)ccc1OCCN(C)C	-4.5	84.8*	24.6	-28.8	2.8	-2.8
CCOC(=O)c1ccc(S(=O)(=O)N2CCN(C(=O)c3nn(C)c(=O)c4ccccc34)CC2)cc1	.	.	13.4	.	.	.
CCOC(=O)c1csc(NC(=O)CSc2nnnn2CC)n1	-38.1	-7.3	16.5	-8.7	14.5	-14.5
O=C1CC(C(=O)Nc2ccc(Br)cc2)C2(CCCC2)O1 (centres undefined)	4.1	82.1*	3.2	-2.8	-24.9	24.9
COc1ccc(CCC(=O)Nc2cc(S(C)(=O)=O)ccc2Cl)cc1	.	.	-19.9	.	.	.
CCOC(=O)Nc1oc2ccccc2c(=O)c1C	-25.7	-5.8	-5.0	-13.3	-36.2	36.2*
CCOC(=O)c1c(NC(=O)c2ccccc2Cl)sc2c1CCc1ccccc1-2	.	.	-11.2	.	.	.
COc1ccc(C2=NOC(C(=O)NCCCN3CCOCC3)C2)cc1 (centres undefined)	12.0	5.3	5.5	5.8	46.8*	-46.8
COc1ccc2nc(C)cc(SCC(=O)O)c2c1	-1.9	18.1	-32.0	4.3	-1.2	40.5*!
CN(C)C(=O)CN(C)S(=O)(=O)c1ccc(Cl)cc1	-3.3	-5.0	-7.4	-12.2	-91.0	91.0*
CC1(C)CC2(CCO1)OC(=O)CC2C(=O)NCc1ccccc1 (centres undefined)	-13.6	15.1	.	2.0	-8.3	8.3
CCn1c(SCC(=O)Nc2cccc(NC(=O)c3cccs3)c2)nnc1-c1ccncc1	-32.8	-39.8	.	-8.1	41.5*	-41.5
Cc1cccc(NC(=O)Nc2ccc(C#N)cc2)n1	.	.	54.5*	.	.	.
Cc1ccc2c(c1)N(C(=O)c1ccco1)C(C)(C)c1ssc(=S)c1-2	-12.6	-11.8	4.5	0.7	19.6	-19.6
N#C/C(=C\c1cc(Cl)cc(Cl)c1O)C(=O)NC1CCCCC1	21.7	-5.5	100.0*	23.2	7.3	-7.3
O=C(CN(C(=O)CCC(=O)Nc1ccccn1)c1ccc2c(c1)OCO2)NCc1ccco1	-47.1	8.0	70.3*	6.3	-4.0	4.0
C=C1CC2C=C(NC(C)=O)CC(C1)C2 (centres undefined)	35.3	-6.9	.	-12.4	-9.5	9.5
COc1ccc(C2=NOC(C(=O)NCCN3CCOCC3)C2)cc1 (centres undefined)	-16.1	-12.7	.	6.4	0.7	-0.7
Cc1ccc(C(=O)N2CCN(c3ccc(Cl)cc3)CC2)cc1	-10.9	88.1*	-15.5	-4.4	-15.8	15.8
Cc1cccc(N(CC(=O)NCCC2=CCCCC2)S(C)(=O)=O)c1C	10.6	12.7	9.2	16.6	3.1	-3.1
O=C(CCc1nc2ccccc2[nH]1)Nc1ccc2c(c1)OCO2	-6.2	0.0	29.3	5.8	-43.5	43.5*
O=Cc1cccn1Cc1ccccc1[N+](=O)[O-]	.	.	50.7	.	.	.
COC(=O)C1=C(C)N(c2ccc(S(N)(=O)=O)cc2)C(=O)C1	-17.5	-4.1	10.4	11.2	-6.4	6.4
COc1ccc(OC)c(N(CC(=O)Nc2cccnc2)S(=O)(=O)c2ccc(OC)c(OC)c2)c1	-6.5	89.6*	0.5	23.9	-90.8	90.8*
CCc1nnc(NC(=O)CSc2nnc(-c3cc4ccccc4cc3O)n2CC)s1	.	.	-6.6	.	.	.
